Source: PubChem (several laboratories)
TIM10 inh – inhibits growth of TIM10 yeast strain; actives 1.4% (n = 330,000); AID 463195; inhibition, % at 10 µM; S. cerevisiae TIM10 strain growth, BacTiter-Glo luminescence, 24 h;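 active means inhibition of 40% or more at the single tested concentration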;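 further: wild-type TIM10 isogenic control strain grown at permissive 25 °C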
NLRP3 yeast inh – blocks the NALP3 inflammasome reconstituted in yeast; Yeast reconstituted NLRP3/ASC/caspase-1, beta-gal luminescence, 24 h; inhibition, % at 10 µM; actives 0.39% (n = 330,000); AID 2825;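 active means inhibition of 50% or more; inactive means inhibition below 50%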;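 further: plate controls were induced DMSO wells for no effect and uninduced yeast grown without galactose for full effect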
SKKanGAS inh – blocks kanamycin growth of S. pyogenes SKKanGAS strain | inhibition, % at 7.5 µM | BacTiter-Glo, 6 h | actives 1.3% (n = 300,000) | AID 1662;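 active means mean replicate score, as percent of positive control median, at least 50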;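 further: strain carries kanamycin resistance gene driven by streptokinase promoter and grows in 40 µg/ml kanamycin; loss of luminescence reflects streptokinase promoter inhibition or plain growth inhibition; 0% = median of DMSO wells and 100% = positive control at its reference dose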
tim23-1 inh – growth inhibitors of tim23-1 mutant yeast. S. cerevisiae tim23-1 growth, BacTiter-Glo luminescence, 24 h. inhibition, % at 20 µM. actives 1.3% (n = 330,000). AID 463212;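 active means growth inhibition of the mutant yeast at or above 50%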;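 further: temperature-sensitive mutant grown at 25 °C; plate controls were DMSO-treated mutant yeast for no effect and medium wells lacking yeast for full effect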
NALP1 inh – inhibitors of NALP1 inflammasome in yeast; AID 2071; actives 0.61% (n = 280,000); inhibition, % at 10 µM; S. cerevisiae NALP1/ASC/caspase-1 growth, X-gal OD620, 72 h; in the data active means inhibition mostly above about 24%, no sharp cut-off; inactive means mostly below about 32%
tim10-1 inh – growth inhibitors of tim10-1 mutant yeast; S. cerevisiae tim10-1 ts strain growth, BacTiter-Glo, 24 h; inhibition, % at 20 µM; actives 2.2% (n = 330,000); AID 463190;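 active means inhibition of at least 40%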;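 further: mutant grown at 25 °C; 0% = DMSO wells with yeast and 100% = wells holding no yeast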
tim10 confirm – TIM10 yeast growth inhibition, confirmed | actives 63% (n = 4,600) | shares compounds with TIM10 inh | S. cerevisiae tim10 strain growth, BacTiter-Glo luminescence, 24 h | inhibition, % at 10 µM;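 active means inhibition of yeast growth at or above a set limit in either of two replicates at 10 µM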;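 further: this counterscreen used the strain with wild-type TIM10; 0% = yeast with DMSO and 100% = medium wells lacking yeast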
The depositor's hits bear a star; . = no result given. In the library only some 4.9% were active in any assay of this set; here they are far more common.

SMILES | TIM10 inh | NLRP3 yeast inh | SKKanGAS inh | tim23-1 inh | NALP1 inh | tim10-1 inh | tim10 confirm
CC1CCCCN1Cc1c(O)ccc2c(=O)c(-c3nc4ccccc4s3)c(N)oc12 (configuration not stated) | 42* | 22 | 12 | 46 | 36 | 22 | 25
COCCCNC(=S)N/N=C/c1ccc2ccccc2c1 | 41* | -14 | -3 | 35 | -7 | 16 | 37*
COc1ccc(-n2nc(C(=O)NCC(=O)N3CCN(c4cccc(Cl)c4)CC3)c3ccccc3c2=O)c(OC)c1 | -1 | 13 | 21 | 19 | 19 | 20 | .
COc1ccc(CCNC(=O)c2c(C)nc3ccccn23)cc1 | -1 | 3 | 5 | 8 | -2 | 11 | .
COCCN(Cc1ccccc1)C(=S)Nc1ccc(Cl)cc1 | 41* | 5 | 7 | 38 | -11 | 28 | 40*
c1ccc2c(c1)c1ccccc1n1c(-c3ccc4c(c3)OCO4)nnc21 | 68* | 24 | 26 | 42 | -12 | 37 | 8
O=C(Nc1ncc2c(n1)CC(c1ccccc1)CC2=O)c1ccco1 (configuration not stated) | 16 | 26 | -3 | 15 | -86 | 16 | .
Cc1cc(OCC(=O)NNC(=S)NC(=O)c2cccs2)ccc1Cl | 23 | 18 | . | 31 | 5 | 28 | .
CC(C)(C)c1cc(C(c2cccnc2)N2CCN(CCO)CC2)cc(C(C)(C)C)c1O (configuration not stated) | 41* | 44 | -43 | 42 | 15 | 21 | 54*
c1ccc2c(c1)[nH]c1ccccc12 | 2 | 12 | 4 | -3 | . | -10 | .
COc1ccc(/C=C(/NC(=O)c2ccccc2)C(=O)N/N=C/c2sccc2C)cc1 | 9 | -8 | -7 | 12 | 19 | 5 | .
O=C1C(c2ccnc3ccccc23)=C(O)c2ccccc21 | 55* | 10 | 12 | 23 | -1 | 13 | 38*
O=[N+]([O-])c1cccc(NN=Nc2ccccc2)c1 | 41* | -7 | 6 | 42 | -4 | 38 | 31*
O=C(CNC(=O)c1cc(Cl)nc2ccccc12)Nc1ccccc1Br | 0 | -12 | . | -4 | . | 0 | .
CN(C)CCN1C(=O)c2ccccc2C1=O | 11 | 13 | . | -6 | . | -4 | .
Cc1c(Cl)ccc2sc(NC(=O)C3CC3)nc12 | 44* | 25 | 9 | 50 | 5 | 18 | 38*
O=C(NCCc1ccccc1)c1ccc(S(=O)(=O)N2CCCC2)cc1 | 62* | 15 | . | 23 | . | 19 | 3
CC(=O)N1CCN(C(=O)C2CCN(S(=O)(=O)c3ccccc3C(F)(F)F)CC2)CC1 | -4 | 13 | . | -1 | . | -18 | .
Nc1c(C(=O)Nc2ccc(F)cc2)sc2nc(-c3ccco3)ccc12 | 49* | 20 | 38 | 46 | -4 | 31 | 48*
COc1ccc(C(=S)N2CCOCC2)cc1OC(=O)c1cccc([N+](=O)[O-])c1 | 41* | 15 | -16 | 25 | -9 | 36 | 23
O=C(c1c(O)cc(O)cc1O)C1c2c(cc(O)c3c2O[C@H](c2ccc(O)cc2)[C@@H](O)C3)OC1c1ccc(O)cc1 (some centres not stated) | 11 | 12 | . | -10 | . | -6 | .
O=C(COC(=O)CC1CC2CCC1C2)Nc1ccc(F)cc1 (configuration not stated) | 43* | 3 | -2 | 31 | 2 | 27 | 28
Cc1ccc(NC(=O)COC(=O)Cc2cccs2)cc1S(=O)(=O)N1CCOCC1 | 97* | 11 | -7 | 9 | 18 | 1 | -6
COc1ccc(CNCCc2ccc(Cl)cc2)cc1OCc1ccccc1 | 9 | 44 | 2 | -7 | 25 | 28 | .
COc1cc2c(cc1OC)CN(C(=O)c1ccc([N+](=O)[O-])o1)CC2 | 68* | 6 | 6 | 31 | -28 | 35 | 75*
SMILES | TIM10 inh | NLRP3 yeast inh | SKKanGAS inh | tim23-1 inh | NALP1 inh | tim10-1 inh | tim10 confirm
COc1cccc(NC(=O)CN(C)CC(=O)c2c(C)[nH]c3ccccc23)c1 | 28 | 10 | . | 19 | . | 14 | .
CC(C)C(c1nnnn1C1CCCCC1)N1CCc2ccccc21 (configuration not stated) | 46* | -39 | 0 | -7 | 2 | 29 | 31*
Cc1ccc(NC(=O)c2ccc3c(c2)OCO3)cc1Cl | 42* | 39 | 6 | 48 | 17 | -27 | 34*
O=C(/C=C/c1ccc(Br)cc1)c1ccc(NC(=O)c2ccco2)cc1 | 41* | 20 | -4 | 35 | . | 33 | 8
O=C(CCc1ccccc1)Nc1ccc(S(=O)(=O)NC2=NCCCCC2)cc1 | 0 | -4 | . | 9 | . | 6 | .
COc1ccc(C(=O)c2ccc(OC)c3cccc(O)c23)cc1OC | 44* | 24 | 4 | 36 | 22 | 31 | 27
COCCN=c1scc(-c2ccco2)n1/N=C/c1ccc(O)c(O)c1O | 26 | 18 | . | -14 | -4 | -5 | .
O=C(Nc1ccc2nsnc2c1)c1cccs1 | 18 | -10 | -3 | 19 | 11 | 16 | .
CC1(C(=O)N2CC3(CC(c4cccc(NC(=O)CC(c5ccccc5)c5ccccc5)c4)=NO3)C[C@@H]2C(N)=O)CC1 (some centres not stated) | 96* | 16 | 8 | 22 | 23 | -1 | -20
CCOc1cc(/C=N/N=C/c2ccc(O)c(OCC)c2)ccc1O | 12 | -28 | 2 | 4 | 23 | 14 | .
Cc1ccc(C(=O)OCC(=O)N2CCC(c3ccccc3)=N2)cc1 | 9 | 26 | . | 31 | . | 10 | .
O=S(=O)(c1cccc(-c2csc(-c3ccccc3)n2)c1)N1CCOCC1 | 28 | 48 | -21 | 18 | 3 | 37 | .
Cc1cc(NC(=O)CN2C(=O)S/C(=C\c3ccccc3)C2=O)no1 | -8 | 14 | 10 | -8 | 14 | -3 | .
CCOC(=O)N1CCN(C(=O)c2ccc3c(c2)sc2nc(-c4ccc(OC)cc4)cn23)CC1 | 50* | 18 | 45 | 16 | 34 | 18 | 44*
O=S(=O)(CCN1CCCCC1)Oc1ccc(Cl)cc1Cl | 50* | 12 | -9 | 41 | 18 | 37 | 27
Cc1cccc(NC(=O)/C(C#N)=C/c2ccc(F)cc2)n1 | 26 | 13 | 2 | 47 | -3 | 32 | .
Cc1cc(C)c(NC(=O)CNC(=O)CSc2nnc(N)s2)c(C)c1 | -2 | 24 | 1 | 15 | . | 8 | .
c1cc2cc(-c3c(-c4ccc5c(c4)OCO5)noc3-c3ccsc3)ccc2[nH]1 | 13 | 7 | 42 | 20 | 5 | 29 | .
N#CC(C#N)=C1C=CC=CN1/C(=C\c1ccccc1)C(=O)c1cccs1 | 43* | -7 | 0 | 21 | 33 | 37 | 18
N#CC1=C(N)Oc2n[nH]c(-c3cccs3)c2C1c1cccs1 (configuration not stated) | 46* | 11 | -4 | 0 | 2 | 34 | 23
Cc1ccc2nc(N3CCN(Cc4ccc(F)cc4)C3=O)c(C)cc2c1 | 46* | 26 | -6 | 3 | 11 | 22 | 60*
Cc1ccc(NC(=O)C2COc3ccccc3O2)cc1C (configuration not stated) | -6 | 28 | 2 | 20 | 16 | 5 | .
CN1CCN(C(=O)C2=C[C@H](C3CC3)C[C@H](OCc3ccc(CO)cc3)O2)CC1 | -10 | 20 | -1 | -9 | . | -27 | .
